What all share (test): DAPPL (digital affinity profiling via proximity ligation, sequencing); 10 mM Tris-HCl pH 7.5, 50 mM NaCl, 1 mM DTT, 4% glycerol, room temperature, 30 min; GST-TFs on glutathione beads, 16-mer random dsDNA library, 0.1% formaldehyde crosslink after washing; high values mean tight binding
One assay addresses T1, FEV (Homo sapiens, UniProt Q99581 1-238).
T1 sequence: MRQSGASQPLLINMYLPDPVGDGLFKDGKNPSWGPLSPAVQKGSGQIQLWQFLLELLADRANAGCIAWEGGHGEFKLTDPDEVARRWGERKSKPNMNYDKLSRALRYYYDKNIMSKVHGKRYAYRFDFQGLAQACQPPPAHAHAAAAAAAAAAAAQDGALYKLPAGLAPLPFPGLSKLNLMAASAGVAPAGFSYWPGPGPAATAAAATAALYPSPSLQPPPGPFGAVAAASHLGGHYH
The conditions noted are these: protein: recombinant; tags: N-terminal GST; dsDNA, one strand shown. The procedure, abridged:
(§1)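 Human transcription factors fused to GST were expressed in yeast, captured on glutathione beads, given DNA barcodes and pooled with a GST-only negative control. Pools were incubated with 200 nmole of a 16-mer random double-stranded DNA library in Tris/NaCl/DTT/glycerol buffer at room temperature for 30 min. They were then washed, crosslinked with 0.1% formaldehyde, proximity-ligated (BsaI/T4 ligase, 1 h, 37 °C), PCR-amplified and sequenced on an Illumina NextSeq500. Binding signal is each 6-mer's read frequency for a factor divided by its frequency for the GST control.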

In the next assay the target is ETV5 (Homo sapiens, UniProt P41161 1-510). Conditions: protein: recombinant; tags: N-terminal GST; dsDNA, one strand shown. In outline: as §1
ETV5, sequence (P41161 whole entry): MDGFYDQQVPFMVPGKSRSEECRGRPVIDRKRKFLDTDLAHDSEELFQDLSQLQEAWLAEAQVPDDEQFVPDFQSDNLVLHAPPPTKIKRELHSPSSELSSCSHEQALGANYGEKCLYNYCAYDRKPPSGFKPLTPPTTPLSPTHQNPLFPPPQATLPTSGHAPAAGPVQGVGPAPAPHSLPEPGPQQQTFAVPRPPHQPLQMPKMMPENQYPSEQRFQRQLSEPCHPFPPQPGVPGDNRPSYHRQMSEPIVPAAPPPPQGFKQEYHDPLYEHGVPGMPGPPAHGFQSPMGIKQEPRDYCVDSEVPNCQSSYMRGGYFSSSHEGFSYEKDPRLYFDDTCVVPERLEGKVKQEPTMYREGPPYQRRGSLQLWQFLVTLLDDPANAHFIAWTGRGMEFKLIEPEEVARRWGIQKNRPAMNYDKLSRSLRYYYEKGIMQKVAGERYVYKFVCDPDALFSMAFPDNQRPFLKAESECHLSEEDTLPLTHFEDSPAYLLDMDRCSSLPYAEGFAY
The next assay addresses HSF1 (Homo sapiens, UniProt Q00613 1-529). Conditions: protein: recombinant; tags: N-terminal GST; chain copies: 3; dsDNA, one strand shown. The procedure, abridged:
as §1

For a further assay, the target named is T2, SPIC (Homo sapiens, UniProt Q8N5J4 1-248).
T2 sequence: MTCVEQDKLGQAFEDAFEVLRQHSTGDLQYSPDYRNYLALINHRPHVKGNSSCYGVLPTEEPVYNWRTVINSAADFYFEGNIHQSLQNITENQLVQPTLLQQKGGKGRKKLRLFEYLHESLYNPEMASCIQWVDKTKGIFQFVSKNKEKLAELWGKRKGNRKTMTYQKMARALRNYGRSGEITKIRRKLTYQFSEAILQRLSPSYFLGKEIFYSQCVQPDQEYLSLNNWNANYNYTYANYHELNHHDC
Conditions: protein: recombinant; tags: N-terminal GST; dsDNA, one strand shown. In outline:
as §1

The target in a further assay is ELF4 (Homo sapiens, UniProt Q99607 1-663). The conditions noted are these: protein: recombinant; tags: N-terminal GST; dsDNA, one strand shown. The procedure, abridged:
as §1

Another assay addresses T3, ELK4 (Homo sapiens, UniProt P28324-2 1-405).
T3 sequence: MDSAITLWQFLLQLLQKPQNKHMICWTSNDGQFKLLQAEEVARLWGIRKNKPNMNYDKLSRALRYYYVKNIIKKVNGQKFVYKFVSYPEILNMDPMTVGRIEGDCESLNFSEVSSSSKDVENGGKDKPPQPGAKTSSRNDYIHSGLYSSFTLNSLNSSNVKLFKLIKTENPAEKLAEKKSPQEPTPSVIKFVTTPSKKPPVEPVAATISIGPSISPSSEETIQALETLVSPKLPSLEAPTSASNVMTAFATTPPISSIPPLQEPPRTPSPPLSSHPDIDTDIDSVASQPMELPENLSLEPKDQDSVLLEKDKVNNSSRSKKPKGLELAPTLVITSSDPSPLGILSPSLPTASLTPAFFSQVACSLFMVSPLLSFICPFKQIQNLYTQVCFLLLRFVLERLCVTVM
Conditions: protein: recombinant; tags: N-terminal GST; dsDNA, one strand shown. The procedure, abridged: as §1

For another assay, the target named is T4, ETV2 (Homo sapiens, UniProt O00321 1-342).
T4 sequence: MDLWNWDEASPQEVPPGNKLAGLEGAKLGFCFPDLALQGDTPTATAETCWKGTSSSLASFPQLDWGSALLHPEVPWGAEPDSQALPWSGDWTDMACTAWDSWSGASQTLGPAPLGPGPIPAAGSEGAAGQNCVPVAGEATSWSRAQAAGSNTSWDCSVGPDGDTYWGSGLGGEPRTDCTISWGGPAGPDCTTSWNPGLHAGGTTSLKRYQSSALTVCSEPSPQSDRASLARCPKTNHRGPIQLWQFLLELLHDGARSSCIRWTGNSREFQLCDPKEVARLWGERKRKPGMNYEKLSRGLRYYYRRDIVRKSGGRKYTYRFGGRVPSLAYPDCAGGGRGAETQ
Conditions: protein: recombinant; tags: N-terminal GST; dsDNA, one strand shown. The procedure, abridged:
as §1

The target in another assay is T5, ELF3 (Homo sapiens, UniProt P78545 1-371).
T5 sequence: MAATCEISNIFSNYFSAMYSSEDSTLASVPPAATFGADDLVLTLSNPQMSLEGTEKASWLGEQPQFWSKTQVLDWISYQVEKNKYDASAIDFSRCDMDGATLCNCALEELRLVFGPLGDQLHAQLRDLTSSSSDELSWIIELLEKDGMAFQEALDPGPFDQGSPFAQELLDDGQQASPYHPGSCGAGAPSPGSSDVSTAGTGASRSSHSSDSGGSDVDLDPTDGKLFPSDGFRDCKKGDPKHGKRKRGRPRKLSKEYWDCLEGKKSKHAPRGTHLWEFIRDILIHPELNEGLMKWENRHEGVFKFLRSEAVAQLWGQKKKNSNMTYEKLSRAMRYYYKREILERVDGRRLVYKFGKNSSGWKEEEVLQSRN
Conditions: protein: recombinant; tags: N-terminal GST; dsDNA, one strand shown. In outline:
as §1

The target of another assay is CRX (Homo sapiens, UniProt O43186 1-299). Conditions: protein: recombinant; tags: N-terminal GST; dsDNA, one strand shown. The procedure, abridged:
as §1

For a further assay, the target named is ETV1 (Homo sapiens, UniProt P50549 1-477). Conditions: protein: recombinant; tags: N-terminal GST; dsDNA, one strand shown. The procedure, abridged: as §1
ETV1, sequence (P50549 whole entry): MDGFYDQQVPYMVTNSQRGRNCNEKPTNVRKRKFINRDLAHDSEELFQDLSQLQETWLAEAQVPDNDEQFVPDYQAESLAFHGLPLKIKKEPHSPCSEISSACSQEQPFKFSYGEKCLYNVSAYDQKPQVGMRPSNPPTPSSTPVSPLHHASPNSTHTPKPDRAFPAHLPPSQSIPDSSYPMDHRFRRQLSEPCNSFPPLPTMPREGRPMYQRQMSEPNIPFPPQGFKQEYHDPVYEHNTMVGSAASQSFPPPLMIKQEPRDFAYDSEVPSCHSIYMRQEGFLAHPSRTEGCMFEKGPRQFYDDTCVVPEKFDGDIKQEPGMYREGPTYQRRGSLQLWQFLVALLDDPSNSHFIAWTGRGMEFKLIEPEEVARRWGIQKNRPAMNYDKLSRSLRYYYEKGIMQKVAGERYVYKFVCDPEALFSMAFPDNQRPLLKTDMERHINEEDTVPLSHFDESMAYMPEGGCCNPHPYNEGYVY
The target of a further assay is T6, ERF (Homo sapiens, UniProt P50548 1-548).
T6 sequence: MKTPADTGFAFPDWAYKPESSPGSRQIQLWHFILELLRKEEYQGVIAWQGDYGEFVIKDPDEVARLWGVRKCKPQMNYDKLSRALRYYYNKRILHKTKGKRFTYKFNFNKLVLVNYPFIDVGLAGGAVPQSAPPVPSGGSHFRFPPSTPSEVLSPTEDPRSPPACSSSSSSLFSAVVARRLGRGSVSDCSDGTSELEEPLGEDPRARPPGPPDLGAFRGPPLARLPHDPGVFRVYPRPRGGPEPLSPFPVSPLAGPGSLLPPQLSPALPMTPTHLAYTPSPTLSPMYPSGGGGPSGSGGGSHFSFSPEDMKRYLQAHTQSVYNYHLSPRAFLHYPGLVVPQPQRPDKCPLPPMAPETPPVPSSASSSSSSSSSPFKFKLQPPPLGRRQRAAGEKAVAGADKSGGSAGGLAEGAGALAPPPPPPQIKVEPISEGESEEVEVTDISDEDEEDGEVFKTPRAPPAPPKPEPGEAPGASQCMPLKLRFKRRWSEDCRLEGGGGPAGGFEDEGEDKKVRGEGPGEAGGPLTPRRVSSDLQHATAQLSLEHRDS
Conditions: protein: recombinant; tags: N-terminal GST; dsDNA, one strand shown. The procedure, abridged: as §1

Another assay addresses T7, ETV3L (Homo sapiens, UniProt Q6ZN32 1-361).
T7 sequence: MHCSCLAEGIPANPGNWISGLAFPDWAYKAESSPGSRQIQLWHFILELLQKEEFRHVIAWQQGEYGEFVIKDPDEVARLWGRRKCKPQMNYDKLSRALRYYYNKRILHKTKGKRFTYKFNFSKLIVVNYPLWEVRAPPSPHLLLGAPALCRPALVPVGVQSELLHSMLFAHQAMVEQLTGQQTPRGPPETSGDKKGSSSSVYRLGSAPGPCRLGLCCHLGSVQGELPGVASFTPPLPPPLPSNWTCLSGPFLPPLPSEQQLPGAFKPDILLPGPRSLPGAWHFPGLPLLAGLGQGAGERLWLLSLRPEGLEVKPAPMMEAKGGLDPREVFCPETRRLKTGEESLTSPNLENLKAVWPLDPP
The conditions noted are these: protein: recombinant; tags: N-terminal GST; dsDNA, one strand shown. The procedure, abridged:
as §1

The target in the next assay is T8, ETS2 (Homo sapiens, UniProt P15036 1-469).
T8 sequence: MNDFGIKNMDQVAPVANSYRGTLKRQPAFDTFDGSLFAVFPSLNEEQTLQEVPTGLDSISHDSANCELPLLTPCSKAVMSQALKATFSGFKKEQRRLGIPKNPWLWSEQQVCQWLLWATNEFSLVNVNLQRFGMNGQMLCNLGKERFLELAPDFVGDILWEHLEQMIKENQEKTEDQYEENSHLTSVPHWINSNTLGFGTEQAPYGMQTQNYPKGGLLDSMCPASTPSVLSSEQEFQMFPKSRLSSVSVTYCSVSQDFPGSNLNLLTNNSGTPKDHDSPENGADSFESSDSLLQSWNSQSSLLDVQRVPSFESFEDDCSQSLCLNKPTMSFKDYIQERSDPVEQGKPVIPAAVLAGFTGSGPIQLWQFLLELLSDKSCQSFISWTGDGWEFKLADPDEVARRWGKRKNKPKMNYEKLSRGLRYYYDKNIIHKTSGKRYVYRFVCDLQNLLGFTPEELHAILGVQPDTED
Conditions: protein: recombinant; tags: N-terminal GST; dsDNA, one strand shown. The procedure, abridged: as §1

The target of another assay is T9, SPDEF (Homo sapiens, UniProt O95238 1-335).
T9 sequence: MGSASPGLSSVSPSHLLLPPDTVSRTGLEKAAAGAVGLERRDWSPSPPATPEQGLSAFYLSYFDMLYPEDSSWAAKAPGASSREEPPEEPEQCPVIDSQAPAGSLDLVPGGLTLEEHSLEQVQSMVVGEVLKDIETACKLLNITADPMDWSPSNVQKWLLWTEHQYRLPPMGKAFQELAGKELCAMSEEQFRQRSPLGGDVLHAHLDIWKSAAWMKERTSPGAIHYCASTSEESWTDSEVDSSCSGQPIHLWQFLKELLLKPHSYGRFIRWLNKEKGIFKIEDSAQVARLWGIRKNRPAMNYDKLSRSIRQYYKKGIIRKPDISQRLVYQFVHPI
The conditions noted are these: protein: recombinant; tags: N-terminal GST; dsDNA, one strand shown. The procedure, abridged:
as §1

The target in the next assay is T10, ETV7 (Homo sapiens, UniProt Q9Y603 1-341).
T10 sequence: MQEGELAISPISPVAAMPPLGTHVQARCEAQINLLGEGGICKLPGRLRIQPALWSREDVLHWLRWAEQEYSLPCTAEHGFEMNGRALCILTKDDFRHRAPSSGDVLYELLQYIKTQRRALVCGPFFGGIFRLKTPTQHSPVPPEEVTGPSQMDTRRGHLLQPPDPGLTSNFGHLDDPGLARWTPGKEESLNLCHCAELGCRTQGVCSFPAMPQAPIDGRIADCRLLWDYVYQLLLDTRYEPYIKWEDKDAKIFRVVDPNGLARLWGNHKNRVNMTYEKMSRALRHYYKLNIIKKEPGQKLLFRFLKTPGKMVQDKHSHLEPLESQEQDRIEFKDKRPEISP
Conditions: protein: recombinant; tags: N-terminal GST; dsDNA, one strand shown. In outline:
as §1

For the next assay, the target named is T11, ELF5 (Homo sapiens, UniProt Q9UKW6-2 1-255).
T11 sequence: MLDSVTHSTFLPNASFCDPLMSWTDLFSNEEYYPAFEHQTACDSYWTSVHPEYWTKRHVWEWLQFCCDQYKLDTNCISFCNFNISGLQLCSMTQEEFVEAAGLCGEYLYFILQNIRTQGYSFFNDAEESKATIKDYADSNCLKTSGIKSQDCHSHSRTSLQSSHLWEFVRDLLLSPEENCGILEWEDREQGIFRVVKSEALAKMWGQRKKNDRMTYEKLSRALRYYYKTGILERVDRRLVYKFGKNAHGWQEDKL
The conditions noted are these: protein: recombinant; tags: N-terminal GST; dsDNA, one strand shown. The procedure, abridged:
as §1

Another assay deals with T12, ETV3 (Homo sapiens, UniProt P41162-2 1-143).
T12 sequence: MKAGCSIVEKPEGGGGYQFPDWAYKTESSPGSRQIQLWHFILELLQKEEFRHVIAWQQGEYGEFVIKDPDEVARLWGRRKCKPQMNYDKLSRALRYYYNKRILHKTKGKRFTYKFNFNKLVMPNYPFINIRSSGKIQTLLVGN
The conditions noted are these: protein: recombinant; tags: N-terminal GST; dsDNA, one strand shown. In outline: as §1

The target of the next assay is ETV6 (Homo sapiens, UniProt P41212 1-452). The conditions noted are these: protein: recombinant; tags: N-terminal GST; dsDNA, one strand shown. In outline: as §1
ETV6, sequence (P41212 whole entry): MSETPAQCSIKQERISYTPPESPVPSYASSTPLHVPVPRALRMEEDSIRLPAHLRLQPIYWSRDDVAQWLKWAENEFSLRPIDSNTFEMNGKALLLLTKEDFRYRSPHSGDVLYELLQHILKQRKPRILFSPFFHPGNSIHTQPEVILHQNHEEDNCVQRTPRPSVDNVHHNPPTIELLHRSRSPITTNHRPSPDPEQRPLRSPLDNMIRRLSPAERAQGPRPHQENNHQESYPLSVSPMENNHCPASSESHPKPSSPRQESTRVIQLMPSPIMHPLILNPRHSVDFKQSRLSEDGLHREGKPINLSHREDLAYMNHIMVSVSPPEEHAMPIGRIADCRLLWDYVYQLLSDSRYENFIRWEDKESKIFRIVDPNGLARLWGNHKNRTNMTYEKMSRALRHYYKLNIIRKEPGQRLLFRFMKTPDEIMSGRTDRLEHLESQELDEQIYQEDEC

HSF1, sequence (Q00613 whole entry): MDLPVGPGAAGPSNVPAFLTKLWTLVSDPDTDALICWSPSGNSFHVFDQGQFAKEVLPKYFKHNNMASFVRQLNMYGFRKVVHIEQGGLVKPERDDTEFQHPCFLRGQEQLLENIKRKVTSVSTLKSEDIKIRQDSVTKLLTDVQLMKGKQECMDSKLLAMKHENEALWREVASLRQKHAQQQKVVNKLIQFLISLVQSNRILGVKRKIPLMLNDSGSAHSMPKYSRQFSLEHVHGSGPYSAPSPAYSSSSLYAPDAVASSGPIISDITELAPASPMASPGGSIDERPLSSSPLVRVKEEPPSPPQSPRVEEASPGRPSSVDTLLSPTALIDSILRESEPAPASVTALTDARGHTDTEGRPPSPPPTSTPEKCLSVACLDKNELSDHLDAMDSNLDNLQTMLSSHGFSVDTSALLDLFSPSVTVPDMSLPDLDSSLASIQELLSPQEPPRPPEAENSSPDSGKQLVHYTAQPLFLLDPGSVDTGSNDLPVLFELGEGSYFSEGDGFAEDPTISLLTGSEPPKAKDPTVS
ELF4, sequence (Q99607 whole entry): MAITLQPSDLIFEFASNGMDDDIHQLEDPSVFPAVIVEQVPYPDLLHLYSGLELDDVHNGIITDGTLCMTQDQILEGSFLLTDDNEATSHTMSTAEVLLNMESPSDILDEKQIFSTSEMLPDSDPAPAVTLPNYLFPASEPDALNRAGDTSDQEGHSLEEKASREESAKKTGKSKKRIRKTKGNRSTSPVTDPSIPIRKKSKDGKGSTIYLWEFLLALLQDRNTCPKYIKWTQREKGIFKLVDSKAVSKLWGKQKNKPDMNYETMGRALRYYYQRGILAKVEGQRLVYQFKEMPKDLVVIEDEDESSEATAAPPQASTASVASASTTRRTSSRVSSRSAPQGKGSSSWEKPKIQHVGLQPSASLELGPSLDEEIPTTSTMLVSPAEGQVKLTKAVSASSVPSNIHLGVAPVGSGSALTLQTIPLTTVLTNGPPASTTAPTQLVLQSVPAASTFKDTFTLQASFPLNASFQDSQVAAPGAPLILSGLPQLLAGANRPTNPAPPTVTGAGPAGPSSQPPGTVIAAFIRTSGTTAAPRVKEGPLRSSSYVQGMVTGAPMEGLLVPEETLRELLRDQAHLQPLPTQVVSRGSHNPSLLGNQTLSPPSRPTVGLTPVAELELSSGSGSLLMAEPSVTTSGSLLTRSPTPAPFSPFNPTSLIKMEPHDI
CRX, sequence (O43186 whole entry): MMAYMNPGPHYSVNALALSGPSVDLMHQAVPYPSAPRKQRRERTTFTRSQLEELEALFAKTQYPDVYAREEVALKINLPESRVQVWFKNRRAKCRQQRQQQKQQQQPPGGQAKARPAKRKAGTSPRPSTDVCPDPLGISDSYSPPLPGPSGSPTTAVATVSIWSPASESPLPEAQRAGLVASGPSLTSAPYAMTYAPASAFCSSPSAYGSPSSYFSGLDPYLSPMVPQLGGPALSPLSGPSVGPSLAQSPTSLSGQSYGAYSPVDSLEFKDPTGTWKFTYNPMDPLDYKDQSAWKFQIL

For the sequence TCGATT, the binding signal with FEV was 1.02 fold enrichment (6-mer frequency, TF over GST control); with ETV5, 1.12 fold enrichment (6-mer frequency, TF over GST control); in the assay with HSF1, 1.48 fold enrichment (6-mer frequency, TF over GST control); in the assay with SPIC, 1.2 fold enrichment (6-mer frequency, TF over GST control); in the assay with ELF4 it was 1.19 fold enrichment (6-mer frequency, TF over GST control); in the assay with ELK4, 1.14 fold enrichment (6-mer frequency, TF over GST control). Further, the binding signal is 1.04 fold enrichment (6-mer frequency, TF over GST control) with ETV2; 1.1 fold enrichment (6-mer frequency, TF over GST control) with ELF3; 1.37 fold enrichment (6-mer frequency, TF over GST control) with CRX; 1.14 fold enrichment (6-mer frequency, TF over GST control) with ETV1; 1.01 fold enrichment (6-mer frequency, TF over GST control) with ERF; 1.06 fold enrichment (6-mer frequency, TF over GST control) in the assay with ETV3L. For the same sequence, the binding signal is 1.16 fold enrichment (6-mer frequency, TF over GST control) with ETS2; 1.05 fold enrichment (6-mer frequency, TF over GST control) with SPDEF; 1.04 fold enrichment (6-mer frequency, TF over GST control) with ETV7; 1.03 fold enrichment (6-mer frequency, TF over GST control) with ELF5; 1.01 fold enrichment (6-mer frequency, TF over GST control) in the assay with ETV3; 1.04 fold enrichment (6-mer frequency, TF over GST control) with ETV6.

Source of the values: article PMC7862700, “An all-to-all approach to the identification of sequence-specific readers for epigenetic DNA modifications on cytosine”.
